PubChem BioAssay (NCI)
The panel holds about 83,000 compounds, 20% with a hit somewhere; the sample as a whole holds those more often.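 Activity criterion: percent growth below 10, measured after cells in 96-well plates were exposed to a single compound concentration for 48 hours.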 Active and inactive are the calls of the source.

Key:
Experiment in all cases: NCI-60 one-dose screen, 48 h (100 = growth as untreated, 0 = no growth, -100 = all killed)
Details in all cases: 10 µM unless noted
[1] = tested on: SK-MEL-2 melanoma
[2] = tested on: EKVX NSCLC
[3] = tested on: SN12C renal
[4] = tested on: UO-31 renal
[5] = tested on: ACHN renal
[6] = tested on: CAKI-1 renal
[7] = tested on: A498 renal
[8] = tested on: CCRF-CEM leukemia
[9] = tested on: MOLT-4 leukemia
[10] = tested on: TK-10 renal

Measured: growth

CCN1CCN(c2ccc(Nc3ncc4ccc5ncn(C(C)C)c5c4n3)nc2)CC1
active: [1] -56.7% | [2] -6.84% | [3] 4.25% | [4] -5.17% | [5] 2.84% | [6] -10.7% | [7] -61.5% | [8] 4.85% | [9] 2.48%

CN1CCN(CCCn2c3c(sc4ncccc43)c(=O)n3nnc(-c4ccccc4)c23)CC1
inactive: [1] 99.3% | [2] 97.2% | [3] 75.2% | [6] 97.7% | [7] 150%
active: [4] -90.8% | [10] -73.3% | [8] -20.6% | [9] -35%

CSC1=CC(=O)c2ccccc2C1=O
active: [8] -16.7% | [9] -21.7%
inactive: [1] 96.1% | [2] 89.6% | [3] 97% | [4] 28% | [10] 97.9% | [6] 33.6% | [7] 91.5%

CN1CCN(C)c2cncc(Br)c2C1=O
inactive: [1] 118% | [3] 101% | [4] 79.5% | [10] 126% | [7] 85% | [9] 98.5%
active: [2] -82.7% | [6] -89.3%
